Pf apPOL inh: Pf-apPOL DNA polymerase inhibition. 0.25% of 210,000 active. Recombinant Pf-apPOL, molecular beacon fluorescence, 1.5 h. inhibition, % at 10 µM
mHTT CaM bind: inhibitors of human mutant huntingtin-calmodulin interaction | P42858 | AlphaScreen His-mHTT/GST-CaM binding, luminescence | inhibition, % at 15 µM | 3.6% of 190,000 active | AID 1671202;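 note: 0% = both proteins with DMSO and 100% = one protein alone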
* marks the source's active call; other numbers are inactive results; i = inactive; · = no result shown; ! = not confirmed by another sample. A selection: hits, their analogues and other compounds. The true share with any hit is near 3.5%. Cut-off read from the data, not from the text of the source: active = inhibition above about 50%; inactive = the rest.

SMILES	Pf apPOL inh	mHTT CaM bind
COc1cccc(C2CC(=O)C3=C(C2)Nc2ccccc2NC3c2ccc(C)s2)c1 (centres undefined)	-6	28
CC(C)C[C@@H](COCc1cccc(C(F)(F)F)c1)N1CCN(C(=O)c2ccc(C(F)(F)F)cc2)CCC1=O	0	89*
CS(=O)(=O)c1ccc(Cc2nnc(NC(=O)CSc3ccc(Cl)cc3)o2)cc1	-25	56*
COc1ccc(-c2nnc(NC(=O)c3ccc(OC)c(OC)c3)o2)cc1	-7	50*
CC(C)(C)C(=O)Nc1nnc(C2CC(=O)N(c3ccccc3)C2)o1 (centres undefined)	-1	4
O=C(NCc1ccc(Br)cc1)C1CCN(c2cc(N3CCCC3)ncn2)CC1	-6	-3
Cc1c(N=Cc2cc([N+](=O)[O-])ccc2N(C)C2CCCCC2)c(=O)n(-c2ccccc2)n1C	2	0
Oc1ccc(-c2csc(-c3ccccc3)n2)cc1O	0	26
CCN(CC)CC(=O)N1c2ccccc2Sc2ccc(Cl)cc21	-4	16
COc1ccc(N=C2SC(C(=O)N3CCN(c4ccc(F)cc4)CC3)CC(=O)N2C)cc1 (centres undefined)	-8	51*
CC1CCCN(c2nc3ccccn3c(=O)c2C=O)C1 (centres undefined)	·	-3
OC[C@@H]1[C@@H](c2ccccc2)C(c2cccc(Cl)c2)=NN1c1ccccc1	-6	59*
COc1ccc(OCc2nc3ccccc3n2CCCOc2ccccc2)cc1	0	26
CCCCN(C)C(=O)NC1(C(F)(F)F)Oc2ccccc2O1	-4	-2
CC(C)(C1=CC(=O)c2ccccc2C1=O)C1OCC2(CO1)CC1C=CC2C1 (centres undefined)	·	53*
CC1=NN(C(=O)COc2ccc(Cl)c(C)c2)C(O)(C(F)(F)F)C1 (centres undefined)	-9	20
CCCN1CCN(CCCNC(=O)C2CCN(c3nc4cccnc4s3)CC2)CC1	-5	-9
COc1ccc(C(O)CN2CCN(c3cccc(Cl)c3)CC2)cc1 (centres undefined)	-2	-2
CCN1CCN(C2CCN(C(=O)c3cc(OC)cc(OC)c3)CC2)C1=O	-3	-14
CCN(CC)S(=O)(=O)c1ccc(C)c(C)c1C	4	-15
CC(NC(=O)CN(C)S(=O)(=O)c1ccc(Br)cc1)c1ccccc1 (centres undefined)	0	-1
CCc1ccc(NC(=O)CSc2nnc(-c3ccco3)o2)cc1	-9	0
COc1ccc(-c2csc(Nc3ccc(C(=O)O)cc3)n2)cc1	2	15
COc1ccc(/C=C2\CN(C)C/C(=C\c3ccc(OC)c(OC)c3)C2=O)cc1OC	-1	37
CCc1cc(C(=O)COc2ccc(F)cc2)c(O)cc1O	-4	-1
SMILES	Pf apPOL inh	mHTT CaM bind
CCOc1ccccc1NC(=O)c1c(NCc2ccccn2)sc2c1CCCCC2	-22	73*
COc1ccc(N2CCN(C(=O)CN(C)S(=O)(=O)c3ccc(Cl)cc3)CC2)cc1	89*	17
c1ccc2c3c([nH]c2c1)CCCC3	·	37
O=C(CSc1nc2cc(Cl)ccc2s1)Nc1nccs1	-8	-2
COc1ccc2cc(C3CC(c4ccccc4)=NN3C(C)=O)c(Cl)nc2c1 (centres undefined)	8	1
O=C(CC1=CCCCC1)NC1CCc2[nH]c3ccc(Br)cc3c2C1 (centres undefined)	-6	100*
COc1ccc(C2CC(c3cc(Cl)ccc3O)=NC3(CCN(C(C)=O)CC3)N2)cc1 (centres undefined)	-4	100*
O=C(NC(=O)c1ccccc1O)c1ccccc1	-10	-4
COc1ccccc1Nc1ncc(-c2cccs2)s1	0	25
O=C(NCCc1ccccc1)N1CCC2(CC1)Nc1ccccc1-n1cccc12	-2	69*
Cc1ccc(-n2cc(C(=O)NC(C)C)c3ccccc3c2=O)cc1C	-4	5
Cc1ccc2[nH]cc(CCNC(=O)CC3CCN(C(=O)C4CCCCC4)CC3)c2c1	-7	86*
CC(C)(C)c1nnc(NC(=O)c2c(Cl)cccc2Cl)s1	-4	1
CCCCC(=O)N1CCN(c2nc(C(C)C)c3c(c2C#N)CC(C)(C)OC3)CC1	-5	-2
O=C(NCCn1ncc2c(=O)n(Cc3ccccc3)cnc21)c1cc(-c2cccs2)[nH]n1	-14	-9
O=c1[nH]nc(SCc2cccc(Oc3ccccc3)c2)c(=O)[nH]1	72*	7
COc1ccccc1C1=NN(C(=O)CN2CCCC2)C(c2ccc(C)cc2)C1 (centres undefined)	-5	43
N#CC(=Cc1c(Cl)cccc1Cl)C(=O)Nc1ccc(F)c(Cl)c1	-1	·
COc1ccc(C2CC(c3ccc(F)cc3)=NN2C(=O)CN2CCCCC2C)cc1 (centres undefined)	-3	22
COc1ccc(C2CC(=O)Oc3c(C(CCN4CCN(c5ccccc5)CC4)c4ccc(N(C)C)cc4)c(OC)cc(OC)c32)cc1 (centres undefined)	-7	73*
Cc1ccc(NC2(c3ccccc3)C(=O)c3ccccc3C2=O)cc1	-8	46
CC(C)OCCCNC(=O)C1(C)CCC(=O)N1Cc1ccccc1 (centres undefined)	-1	-2
Cc1cc2c(C(C)C)c(O)c(O)c(C=O)c2c(O)c1-c1c(C)cc2c(C(C)C)c(O)c(O)c(C=O)c2c1O	88*!	·
Cc1ccc(C)c(NC(=O)c2cc3n(n2)CCCN(Cc2ccc(F)cc2)C3=O)c1	8	-5
COc1ccc2nsnc2c1	-2	·
SMILES	Pf apPOL inh	mHTT CaM bind
CC(=O)c1ccc(N2CCN(Cc3ccc([N+](=O)[O-])cc3)CC2)cc1	-1	11
Cc1nc2c(C(=O)NCc3ccccc3)cnn2c(C)c1Cc1cccc(Cl)c1	-1	38
CC(C)c1nc2c(c(=O)n1CC(=O)Nc1cccc(F)c1)CCN(Cc1ccccc1)C2	-4	84*
O=C(NC(Nc1ccc(Cl)cc1Cl)C(Cl)(Cl)Cl)c1ccco1 (centres undefined)	10	51*
CCOc1cc(-c2cccs2)cc(=O)c2c(C)oc(C)c12	-5	55*
O=Cc1sc([O-])nc1-[n+]1ccccc1	·	4
CC(C)NC(=O)N1CCCC(c2cccc(C(=O)NCc3ccc(N(C)C)cc3)c2)C1 (centres undefined)	-8	17
CC(=O)Oc1ccc(C(=O)Nc2cc(Cl)ccc2OC(C)=O)cc1	-1	69*
CCCCN(C(=O)c1noc2c1CCCCC2)C1CCN(C(C)=O)CC1	2	-3
O=S1(=O)N=C(SCc2ccccc2Cl)Nc2ccc(F)cc21	4	-7
Cc1ccc(N2C(=O)NC3CC2(C)Oc2ccc(Br)cc23)cc1Cl (centres undefined)	-4	55*
Cc1nc2c(C(=O)NCC3CCCO3)cnn2c(C)c1Cc1cccc(Br)c1 (centres undefined)	-4	96*
CCOC(=O)c1cccc(NC(=O)N2CC(CC)Oc3ccccc32)c1 (centres undefined)	-3	-19
O=C(NCc1ccccn1)c1c(O)nc2sccn2c1=O	2	-4
